The source made the active and inactive calls. How the calls were made is not given here.

Drawing on PubChem BioAssay AID1259412 (Laboratorio de Genomica e Expressao (LGE), UNICAMP, 2018), this text covers growth (% of control) and O2 uptake (% of control) for 39 compounds.

A short description of assay [1]: alternative oxidase inhibition and growth effect – profiling panel (AID 1259412).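 On growth (% of control): growth monitored over 72 h.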 The following applies: AOX-dependent respiration, at 500 µM; for growth (% of control): O2 uptake, measured here: growth; for O2 uptake (% of control): measured here: O2 uptake, control condition (no AOX).
Assay [2] has as its system alternative oxidase (AOX). The description is as above. Particulars: AOX-dependent respiration, at 500 µM, stronger effect = lower value.
Where [3] appears, read: AOX-dependent treatment condition, stronger effect = lower value.

In the case of `O=C(Nc1cccc(NC(=O)c2cccc(F)c2)c1)c1cccc(F)c1`, the growth (% of control) in assay [1] (setting [3]) is 113%; in assay [1] (control condition), 133%. Also, the figures for the O2 uptake (% of control) in assay [1] (stronger effect = lower value) and in assay [2] were 97% and 51.3% (active), respectively.
For `Cc1cccc(C(=O)Nc2cccc(I)c2)c1` the same measures were 61.9%, 110%, 93.2% and 13.3% (active).
As to `O=C(Nc1cccc(NC(=O)c2cccc(Cl)c2)c1)c1cccc(Cl)c1`, the growth (% of control) came out at 90.7% in assay [1] (setting [3]) and 114% in assay [1] (control condition). Moreover, the figures for the O2 uptake (% of control) in assay [1] (stronger effect = lower value) and in assay [2] were 97.7% and 49.2% (active), respectively.
For `O=C(Nc1cccc(OCc2ccccc2)c1)c1ccccc1` the same measures were 99.7%, 117%, 90.5% and 38.2% (active).
For `Nc1cccc(S(=O)(=O)c2cccc(NC(=O)c3cccc(Br)c3)c2)c1`, in that order: 86.5%, 64%, 105% and 110%.
For `O=C(Nc1cccc(C(F)(F)F)c1)c1ccccc1I` the same measures were 14.6%, 92%, 79.2% and 14.3% (active).
As for `O=C(Nc1cccc(OCc2ccccc2)c1)c1cccc(F)c1`, the growth (% of control) in assay [1] (setting [3]) stood at 86%; in assay [1] (control condition) it was 81.9%. In addition, the O2 uptake (% of control) was 97.4% in assay [1] (stronger effect = lower value) and 41.2% (active) in assay [2].
For `O=C(Nc1cccc(Cl)c1)c1cccc(Cl)c1`, in that order: 48.1%, 80.2%, 89.8% and 9.19% (active).
As to `N#Cc1cccc(C(=O)Nc2cccc(Br)c2)c1`, the growth (% of control) in assay [1] (setting [3]) came out at 62.4%; in assay [1] (control condition) it was 89.7%. Also, the O2 uptake (% of control) was 82.6% in assay [1] (stronger effect = lower value) and 21.3% (active) in assay [2].
For `O=C(Nc1cccc(I)c1)c1cccc(Br)c1` the same measures were 88.2%, 103%, 92% and 14.3% (active).
For `O=C(Nc1cccc(NC(=O)c2ccccc2)c1)c1ccccc1`, in that order: 106%, 103%, 92.6% and 44% (active).
For `O=C(Nc1cccc([N+](=O)[O-])c1)c1cccc(Br)c1` the same measures were 74.5%, 80.8%, 95.1% and 23.6% (active).
With `N#Cc1cccc(C(=O)Nc2cccc([N+](=O)[O-])c2)c1`, the growth (% of control) in assay [1] (setting [3]) amounted to 91.7%; in assay [1] (control condition) it was 101%. Moreover, the O2 uptake (% of control) in assay [1] (stronger effect = lower value) came to 110%; in assay [2], 98.7%.
For `N#Cc1cccc(C(=O)Nc2ccccc2)c1` the same measures were 58.9%, 89.5%, 105% and 69.6% (active).
Turning to `COc1cccc(C(=O)Nc2ccccc2C(N)=O)c1`, the growth (% of control) in assay [1] (setting [3]) came out at 80.1%; in assay [1] (control condition), 82.1%. The O2 uptake (% of control) in assay [1] (stronger effect = lower value) was 93.7%; in assay [2] it was 76.2% (inactive).
For `O=C(Nc1cccc(C(F)(F)F)c1)c1cccc(F)c1`, in that order: 7.63%, 35.2%, 83% and 13.8% (active).
For `CCN(CC)CCNC(=O)c1ccccc1` the same measures were 92.5%, 87.9%, 95.7% and 78.4% (active).
For `Cc1cccc(C(=O)NCc2ccc3c(c2)OCO3)c1` the same measures were 41.6%, 48.8%, 99% and 25.8% (active).
Consider `N#Cc1cccc(C(=O)Nc2cccc(Cl)c2)c1`, for which the growth (% of control) was found to be 54.1% in assay [1] (setting [3]) and 87.1% in assay [1] (control condition). Besides, the O2 uptake (% of control) in assay [1] (stronger effect = lower value) was 87.4%; in assay [2], 27.6% (active).
For `N#Cc1cccc(C(=O)Nc2cccc(NC(=O)c3cccc(C#N)c3)c2)c1`, in that order: 91.4%, 132%, 107% and 95.1%.
For `O=C(Nc1cccc(OCc2ccccc2)c1)c1cccc(I)c1`, the results for the growth (% of control) in assay [1] (setting [3]) and in assay [1] (control condition) were 36.7% and 57%, respectively. The O2 uptake (% of control) in assay [1] (stronger effect = lower value) was 100%; in assay [2], 51.2% (active).
For `NC(=O)c1ccccc1NC(=O)c1cccc(Br)c1` the same measures were 97.2%, 80.6%, 80.8% and 36.9% (active).
For `N#Cc1cccc(C(=O)Nc2cccc(OCc3ccccc3)c2)c1` the same measures were 108%, 90.3%, 90.1% and 39.1% (active).
For `NC(=O)c1ccccc1NC(=O)c1cccc(I)c1` the same measures were 91.2%, 98.8%, 87.5% and 35.5% (active).
Consider `O=C(NCc1ccc2c(c1)OCO2)c1cccc(F)c1`, for which the growth (% of control) was 39.8% in assay [1] (setting [3]) and 48.8% in assay [1] (control condition). Besides, the O2 uptake (% of control) in assay [1] (stronger effect = lower value) is 89.6%; in assay [2] it was 36.9% (active).
With `Nc1cccc(S(=O)(=O)c2cccc(NC(=O)c3cccc(F)c3)c2)c1`, the growth (% of control) in assay [1] (setting [3]) was 84%; in assay [1] (control condition), 106%. Also, the O2 uptake (% of control) in assay [1] (stronger effect = lower value) is 104%; in assay [2] it was 101% (inactive).
For `O=C(Nc1cccc(Cl)c1)c1cccc(Br)c1` the same measures were 71.8%, 101%, 85% and 15% (active).
On to `O=C(Nc1ccc(N2CCOCC2)cc1)c1cccc(I)c1`, for which the values for the growth (% of control) in assay [1] (setting [3]) and in assay [1] (control condition) were 95.3% and 99.3%, respectively. Further, the O2 uptake (% of control) in assay [1] (stronger effect = lower value) is 94.4%; in assay [2], 74.5% (inactive).
For `Nc1cccc(S(=O)(=O)c2cccc(NC(=O)c3cccc(Cl)c3)c2)c1`, in that order: 94.1%, 83.7%, 110% and 98.3% (inactive).
On to `Cc1cccc(C(=O)Nc2cccc(C(F)(F)F)c2)c1`, for which the growth (% of control) was 54.5% in assay [1] (setting [3]) and 88.4% in assay [1] (control condition). The O2 uptake (% of control) in assay [1] (stronger effect = lower value) is 101%; in assay [2], 15.2% (active).
For `O=C(Nc1ccc(N2CCOCC2)cc1)c1ccccc1`, in that order: 85.7%, 87.8%, 93.3% and 93.8% (inactive).
For `O=C(Nc1ccccc1)c1cccc(Br)c1`, in that order: 75%, 91.1%, 89.6% and 19.3% (active).
As to `Cc1cccc(C(=O)Nc2cccc([N+](=O)[O-])c2)c1`, the growth (% of control) in assay [1] (setting [3]) was determined as 36.7%; in assay [1] (control condition) it was 80.2%. Moreover, the O2 uptake (% of control) in assay [1] (stronger effect = lower value) was 98.8%; in assay [2], 34.3% (active).
For `COc1cccc(C(=O)Nc2cccc(Br)c2)c1` the same measures were 51.9%, 92%, 85.8% and 27.5% (active).
For `O=C(Nc1ccccc1)c1cccc(F)c1`, in that order: 73.9%, 101%, 103% and 61.8% (active).
For `N#Cc1cccc(C(=O)Nc2cccc(F)c2)c1`, the results for the growth (% of control) in assay [1] (setting [3]) and in assay [1] (control condition) were 55.1% and 107%, respectively. In addition, the O2 uptake (% of control) is 103% in assay [1] (stronger effect = lower value) and 53.5% (active) in assay [2].
For `O=C(Nc1cccc(F)c1)c1cccc(Cl)c1`, in that order: 3.11%, 70.3%, 77.2% and 34.1% (active).
For `O=C(Nc1cccc(OCc2ccccc2)c1)c1cccc(Br)c1` the same measures were 90.8%, 93.9%, 107% and 88.7% (active).
For `COc1cc(NC(=O)c2ccccc2I)cc(OC)c1OC`, in that order: 91.6%, 90.9%, 92.4% and 80% (active).
